HIF-2a block – HIF-2a inhibition; 786-0 RCC cells HIF-2a reporter, luciferase luminescence, overnight; inhibition, % at 18.8 µM; 360,000 tested, 0.72% active;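 active = inhibition of the luminescence signal of 40% or more relative to plate controls, in a single-dose primary screen at 18.75 µM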
Mdm2 MdmX PPI – human Mdm2/MdmX binding inhibition | O15151+Q00987 | SaOS-2 split-luciferase Mdm2/MdmX complementation, luminescence | inhibition, % at 8 µM | 330,000 tested, 3% active;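 active = inhibition of at least 50% at 8 µM in the primary screen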
Peg3 promoter – reduces Peg3 promoter-driven luciferase expression in HeLa; inhibition, % at 20 µM; HeLa PEG-Prom luciferase reporter, luminescence, overnight; 360,000 tested, 1.7% active; AID 588405;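 active = inhibition of at least 50% at 20 µM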
CF NFkB inh – inhibitors of cystic fibrosis induced NF-kB; KKLEB NF-kB-GFP reporter, PAF-induced, GFP fluorescence overnight; inhibition, % at 5 µM; 360,000 tested, 0.86% active; AID 588850;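 active = at least 50% inhibition at 5 µM, scaled per plate between neutral and stimulator controls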;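 also: PAF is a Pseudomonas aeruginosa culture filtrate used as stimulus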
KKLEB tox – CF airway cell cytotoxicity counter-screen. AID 602141. KKLEB CF airway cells viability, ATPlite luminescence, overnight; stronger effect = lower value; cells stimulated with P. aeruginosa culture filtrate. 360,000 tested, 0.36% active. activity change (cytotoxicity), % at 5 µM;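 active = corrected activity change at or below -50% at 5 µM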
ABHD5-PLIN5 inh – inhibitors of human ABHD5-perilipin-5 interaction; 360,000 tested, 0.78% active; Q00G26+Q8WTS1; Split G. princeps luciferase complementation, luminescence, 4 h; inhibition, % at 4 µM; AID 602281;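 active = inhibition above the mean inhibition across every tested compound plus 3 SD, cut at about 22% in these data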
Target sequence (Q00G26 whole entry, looked up): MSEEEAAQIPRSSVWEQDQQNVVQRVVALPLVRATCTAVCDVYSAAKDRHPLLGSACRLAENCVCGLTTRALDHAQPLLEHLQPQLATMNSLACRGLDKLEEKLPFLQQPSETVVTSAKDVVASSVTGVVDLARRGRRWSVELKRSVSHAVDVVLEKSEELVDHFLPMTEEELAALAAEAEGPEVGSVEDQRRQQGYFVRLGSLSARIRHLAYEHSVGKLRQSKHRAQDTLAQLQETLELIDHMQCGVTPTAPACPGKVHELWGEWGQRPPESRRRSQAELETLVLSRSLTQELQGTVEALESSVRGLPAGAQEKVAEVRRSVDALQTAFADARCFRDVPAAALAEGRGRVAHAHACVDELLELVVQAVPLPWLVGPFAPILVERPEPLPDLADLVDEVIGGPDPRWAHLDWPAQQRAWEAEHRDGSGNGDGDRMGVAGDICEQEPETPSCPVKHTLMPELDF
Target sequence (Q8WTS1 whole entry, looked up): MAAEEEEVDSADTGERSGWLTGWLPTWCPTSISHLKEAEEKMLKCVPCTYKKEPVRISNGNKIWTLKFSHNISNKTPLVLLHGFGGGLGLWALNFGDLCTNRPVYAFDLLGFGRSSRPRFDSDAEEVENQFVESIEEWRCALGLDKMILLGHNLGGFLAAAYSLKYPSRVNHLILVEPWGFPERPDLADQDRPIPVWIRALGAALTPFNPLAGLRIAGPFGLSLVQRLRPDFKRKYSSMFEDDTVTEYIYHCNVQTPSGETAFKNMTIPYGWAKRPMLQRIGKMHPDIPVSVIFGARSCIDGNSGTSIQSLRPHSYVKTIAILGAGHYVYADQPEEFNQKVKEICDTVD
Numbers stand for hits. In the library only some 4.6% were active in any assay of this set; here they are far more common.

`O=C(NC1CC1)c1cccc(NC(=O)C2CCN(S(=O)(=O)c3ccccc3C(F)(F)F)CC2)c1` gave HIF-2a block inactive, Peg3 promoter inactive, CF NFkB inh inactive, KKLEB tox inactive and ABHD5-PLIN5 inh inactive.
Screening O=C(NC1CCCC1)C(c1cccnc1)N(Cc1ccccc1)C(=O)c1csnn1 (stereo not drawn) returned HIF-2a block inactive, Mdm2 MdmX PPI inactive, Peg3 promoter inactive, CF NFkB inh inactive, KKLEB tox inactive and ABHD5-PLIN5 inh inactive.
`Cc1cc(O)ccc1N/C=C/c1onc(C)c1[N+](=O)[O-]` gave HIF-2a block inactive, Mdm2 MdmX PPI inactive, Peg3 promoter inactive, CF NFkB inh inactive, KKLEB tox -52.0 and ABHD5-PLIN5 inh inactive.
For CCCCn1c(N)c(N(C(=O)CSc2nncn2-c2ccccc2C)C2CCCC2)c(=O)[nH]c1=O the results were HIF-2a block inactive, Peg3 promoter inactive, CF NFkB inh inactive, KKLEB tox inactive and ABHD5-PLIN5 inh inactive.
For Cc1ccc(NC(=S)N(Cc2cccs2)Cc2cc3cccc(C)c3[nH]c2=O)cc1 the results were HIF-2a block inactive, Mdm2 MdmX PPI inactive, Peg3 promoter inactive, CF NFkB inh inactive, KKLEB tox inactive and ABHD5-PLIN5 inh inactive.
For COc1ccc2[nH]c3c(c2c1)CCN1C(=O)C(CC(=O)NCc2cccc(C(F)(F)F)c2)C[C@H](C(=O)N2CCCCC2)[C@@]31CCc1ccccc1 (stereo partly drawn) the results were HIF-2a block inactive, Mdm2 MdmX PPI inactive, Peg3 promoter inactive, CF NFkB inh inactive, KKLEB tox inactive and ABHD5-PLIN5 inh inactive.
Screening Cc1nc2ccccn2c1C(=O)N=Nc1c(O)n(CCC(C)C)c2ccccc12 returned HIF-2a block inactive, Mdm2 MdmX PPI inactive, Peg3 promoter 107, CF NFkB inh inactive, KKLEB tox inactive and ABHD5-PLIN5 inh inactive.
`Cc1ccc2c(c1)-c1c(ssc1=S)C(C)(C)N2C(=O)CSc1nncn1C` gave HIF-2a block inactive, Mdm2 MdmX PPI inactive, Peg3 promoter inactive, CF NFkB inh inactive, KKLEB tox inactive and ABHD5-PLIN5 inh inactive.
Screening CC1=CC(=O)c2ccccc2C1=O returned HIF-2a block inactive, Mdm2 MdmX PPI inactive, Peg3 promoter inactive, CF NFkB inh 62, KKLEB tox inactive and ABHD5-PLIN5 inh inactive.
Screening CCOC(=O)C1(CCOc2ccccc2)CCN(Cc2ccc(OCC)c(CO)c2)CC1 returned HIF-2a block inactive, Peg3 promoter inactive, CF NFkB inh inactive, KKLEB tox inactive and ABHD5-PLIN5 inh inactive.
OC[C@@H]1[C@@H](c2ccc(Cl)cc2)C(c2ccc(F)cc2)=NN1c1ccccc1 was read as HIF-2a block inactive, Mdm2 MdmX PPI inactive, Peg3 promoter 85, CF NFkB inh inactive, KKLEB tox inactive and ABHD5-PLIN5 inh inactive.
O=C1C(Nc2ccccc2)=C/C(=N/S(=O)(=O)c2cccs2)c2ccccc21 was read as HIF-2a block inactive, Peg3 promoter 105, CF NFkB inh 100, KKLEB tox -91 and ABHD5-PLIN5 inh inactive.
For CC1(C)CC[C@]2(C(=O)n3ccnc3)CC[C@]3(C)[C@H](C(=O)C=C4[C@@]5(C)C=C(C#N)C(=O)C(C)(C)[C@@H]5CC[C@]43C)[C@@H]2C1 the results were HIF-2a block 90, Peg3 promoter 106, CF NFkB inh 85, KKLEB tox -70 and ABHD5-PLIN5 inh inactive.
For COc1ccc(OC)c2nc3c(C(=O)NCCN(C)C)cccc3nc12 the results were HIF-2a block inactive, Peg3 promoter 90, CF NFkB inh inactive, KKLEB tox inactive and ABHD5-PLIN5 inh inactive.
Screening O=C(CCc1ccccc1)NCCc1ccc(F)cc1 returned HIF-2a block inactive, Mdm2 MdmX PPI inactive, Peg3 promoter inactive, CF NFkB inh inactive, KKLEB tox inactive and ABHD5-PLIN5 inh inactive.
For O=C(C(=NNc1ccccc1)C(=S)Nc1ccccc1)c1ccccc1 the results were HIF-2a block inactive, Peg3 promoter inactive, CF NFkB inh inactive, KKLEB tox inactive and ABHD5-PLIN5 inh inactive.
For C[C@H](CO)N1C[C@H](C)[C@@H](CN(C)C(=O)c2ccc3c(c2)OCO3)Oc2cc(/C=C/c3ccccc3)ccc2S1(=O)=O the results were HIF-2a block inactive, Peg3 promoter 62, CF NFkB inh inactive, KKLEB tox inactive and ABHD5-PLIN5 inh inactive.
`O=C(CCNC(=O)c1ccccc1Cl)Nc1ccc(S(=O)(=O)N2CCOCC2)cc1` gave HIF-2a block inactive, Peg3 promoter inactive, CF NFkB inh inactive, KKLEB tox inactive and ABHD5-PLIN5 inh inactive.
For COc1cc(S(=O)(=O)N2CCN(C(=O)c3cccs3)CC2)ccc1NC(C)=O the results were HIF-2a block inactive, Peg3 promoter inactive, CF NFkB inh inactive, KKLEB tox inactive and ABHD5-PLIN5 inh inactive.
Screening COc1ccc(NC(=O)c2ccc(F)cc2)cc1S(=O)(=O)Nc1cc(C)ccc1Br returned HIF-2a block inactive, Mdm2 MdmX PPI inactive, Peg3 promoter 54, CF NFkB inh inactive, KKLEB tox inactive and ABHD5-PLIN5 inh inactive.
For O=C(CCSc1ccccc1)Nc1nc2c(s1)COc1ccccc1-2 the results were HIF-2a block inactive, Mdm2 MdmX PPI inactive, Peg3 promoter 54, CF NFkB inh inactive, KKLEB tox inactive and ABHD5-PLIN5 inh inactive.
`O=S(=O)(Nc1ccc(-c2ccc3nncn3n2)cc1)c1ccccc1F` gave HIF-2a block inactive, Mdm2 MdmX PPI inactive, Peg3 promoter 51, CF NFkB inh inactive, KKLEB tox inactive and ABHD5-PLIN5 inh inactive.
Screening O=C(CC1S/C(=N/N=C/c2c[nH]c3ccc(OCc4ccccc4)cc23)NC1=O)Nc1ccccc1 (stereo not drawn) returned HIF-2a block inactive, Mdm2 MdmX PPI inactive, Peg3 promoter inactive, CF NFkB inh inactive, KKLEB tox inactive and ABHD5-PLIN5 inh inactive.
Screening CC1CCCN(CCCNC(=O)c2cc3c(s2)-c2ccccc2OC3)C1 (stereo not drawn) returned HIF-2a block inactive, Mdm2 MdmX PPI inactive, Peg3 promoter 75, CF NFkB inh inactive, KKLEB tox inactive and ABHD5-PLIN5 inh inactive.
`Cc1ccc(S(=O)(=O)C[C@@H]2OC[C@H](CO)N2S(=O)(=O)c2ccc(C)cc2)cc1` gave HIF-2a block inactive and ABHD5-PLIN5 inh inactive.
O=C(Cn1nnc(-c2ccc(CN3CCOCC3)cc2)n1)Nc1nc(-c2ccccc2)cs1 was read as HIF-2a block inactive, Mdm2 MdmX PPI inactive, Peg3 promoter inactive, CF NFkB inh inactive, KKLEB tox -51 and ABHD5-PLIN5 inh inactive.
For Cc1ccccc1Nc1ccc(S(=O)(=O)N2CCOCC2)cc1[N+](=O)[O-] the results were HIF-2a block inactive, Mdm2 MdmX PPI inactive, Peg3 promoter 59, CF NFkB inh inactive, KKLEB tox inactive and ABHD5-PLIN5 inh inactive.
CCN1C(=NCCc2ccccn2)N[C@@H](c2cccc(C(F)(F)F)c2)C(C(=O)OC)=C1C was read as HIF-2a block inactive, Mdm2 MdmX PPI inactive, Peg3 promoter inactive, CF NFkB inh inactive, KKLEB tox inactive and ABHD5-PLIN5 inh inactive.
`Cc1ccc(S(=O)(=O)/N=C2\C=C(Nc3cccc(C(=O)O)c3)C(=O)c3ccccc32)c(C)c1` gave HIF-2a block inactive, Mdm2 MdmX PPI inactive, Peg3 promoter inactive, CF NFkB inh 92, KKLEB tox inactive and ABHD5-PLIN5 inh inactive.
For N#CCC(=O)Nc1ccc(C(=O)OCC(=O)Nc2ccc3ccccc3c2)cc1 the results were HIF-2a block inactive, Mdm2 MdmX PPI inactive, Peg3 promoter inactive, CF NFkB inh inactive, KKLEB tox inactive and ABHD5-PLIN5 inh inactive.
